{"source": "PubChem BioAssay (NCI)", "note": "About 83,000 compounds went through this panel and 20% of them were active in at least one assay; those are over-represented in the sample as a whole.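 Plates (96-well) were seeded with cells, treated with compound at one concentration, and incubated for 48 hours before percent growth was determined.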 Activity calls are given as the source filed them. The calls were made as follows: active = growth percent below 10; inactive = the rest.", "data": [{"system": "SN12C renal", "experiment": "NCI-60 one-dose screen, 48 h (100 = growth as untreated, 0 = no growth, -100 = all killed)", "details": "10 µM unless noted", "values": [{"smiles": "Cc1ccc2sc3c(NCCCNCCO)nc4ccccc4c3c(=O)c2c1", "growth": "72.8% (inactive)"}, {"smiles": "NCCOc1ncccc1/C=C1\\c2ccccc2-c2ccc(F)cc21", "growth": "2.42% (active)"}, {"smiles": "CNCCNc1nc2ccccc2c2c(=O)c3cc(OC)ccc3sc12", "growth": "66.3% (inactive)"}, {"smiles": "CC(C)c1ccc(S(=O)(=O)NC(=O)NC2CCCC2)cc1", "growth": "97.1% (inactive)"}, {"smiles": "COc1cc(/C=C2\\CN(C)C/C(=C\\c3cc(CN4CCCC4)c(O)c(OC)c3)C2=O)cc(CN2CCCC2)c1O", "growth": "53.6% (inactive)"}, {"smiles": "Nc1ccccc1-c1ccc(-c2ccc(Cl)cc2)c2c1[nH]c1ccccc12", "growth": "66.5% (inactive)"}, {"smiles": "O=C(Cn1cc(COc2ncnc3c2cnn3-c2ccccc2)nn1)Nc1ccccn1", "growth": "94.6% (inactive)"}, {"smiles": "NCCOc1ccccc1/C=C1\\c2ccccc2-c2ccc([N+](=O)[O-])cc21", "growth": "-17.9% (active)"}, {"smiles": "COc1cc(/C(C#N)=C/c2nc3c(N4CCOCC4)nc(Cl)nc3n2C)cc(OC)c1OC", "growth": "14.9% (inactive)"}, {"smiles": "Cc1ccc2cccc(Oc3ccc(Nc4ncnc5onc(-c6ccccc6)c45)cc3)c2n1", "growth": "83.9% (inactive)"}, {"smiles": "COC(=O)/C(CCC=C(C)C)=C1\\[C@@H](OC(C)=O)C[C@@]2(C)[C@H]1C[C@@H](O)[C@H]1[C@@]3(C)CC[C@H](NCc4ccccc4)[C@@H](C)[C@@H]3CC[C@@]12C", "growth": "75.6% (inactive)"}, {"smiles": "COc1cc(/C=C/C(=O)c2ccc(Cl)cc2)cc(CN2CCCCC2)c1O", "growth": "93.1% (inactive)"}, {"smiles": "O=C(/C=C/c1ccc(Cl)cc1)c1ccc(Nc2nc(NCCO)nc(Nc3ccc(Cl)cc3)n2)cc1", "growth": "83.1% (inactive)"}, {"smiles": "CN1CCN(Cc2ccc(NC(=O)c3[nH]ncc3Nc3cc(OC4CCCC4)ncn3)cc2)CC1", "growth": "24.9% (inactive)"}, {"smiles": "Cn1c(/C=C(\\C#N)c2ccccc2)nc2c(N3CCOCC3)nc(Cl)nc21", "growth": "-58.6% (active)"}, {"smiles": "CCN1C(=O)N(CC)C2Nn3c(s/c(=C\\c4ccccc4F)c3=O)=NC21", "note": "(centres undefined)", "growth": "53.5% (inactive)"}, {"smiles": "Cc1ccccc1CNC(=O)C1CN(c2ccc(Cl)cc2)N(c2ccc(Cl)cc2)C1=O", "note": "(centres undefined)", "growth": "90.8% (inactive)"}, {"smiles": "CCCCC1CCc2cccc3c(SCC(=O)N(C)c4ccc(Cl)cc4)cc[n+]1c23", "note": "(centres undefined)", "growth": "104% (inactive)"}, {"smiles": "Clc1ccc(Oc2ccc(Nc3ncnc4onc(-c5ccccc5)c34)cc2)c(Cl)c1", "growth": "94% (inactive)"}, {"smiles": "O=C(O)c1cn(C2CC2)c2cc(N3CCN(C(=O)C[n+]4ccccc4)CC3)c(F)cc2c1=O", "growth": "97.5% (inactive)"}, {"smiles": "O=C(CSc1nc2ccccc2c(=O)n1-c1ccccc1)Nc1ccc(C(=O)/C=C/c2ccc(Cl)cc2)cc1", "growth": "101% (inactive)"}, {"smiles": "Cc1nc(Nc2cn[nH]c2C(=O)Nc2ccc(CN3CCN(C)CC3)cc2)c2ccsc2n1", "growth": "75.4% (inactive)"}, {"smiles": "CN1C(=O)N(C)C2Nn3c(s/c(=C4\\C(=O)N(CCc5ccccc5)c5ccccc54)c3=O)=NC21", "note": "(centres undefined)", "growth": "74.3% (inactive)"}, {"smiles": "O=C(/C=C/c1ccc(C(F)(F)F)cc1)c1ccc(Nc2nc(NCCO)nc(N3CCOCC3)n2)cc1", "growth": "71.5% (inactive)"}, {"smiles": "COc1cc(/C=C/C(=O)c2ccc(Nc3nc(NCCO)nc(N4CCOCC4)n3)cc2)cc(OC)c1OC", "growth": "16.3% (inactive)"}, {"smiles": "COc1cc(/C=C2\\CN(S(=O)(=O)c3ccccc3)C/C(=C\\c3cc(CN4CCCC4)c(O)c(OC)c3)C2=O)cc(CN2CCCC2)c1O", "growth": "-25.8% (active)"}, {"smiles": "O=c1c2cc(F)ccc2sc2c(Nc3ccncc3)nc3ccccc3c12", "growth": "90% (inactive)"}, {"smiles": "O=c1c2cc(F)ccc2sc2c(NCCN3CCCC3)nc3ccccc3c12", "growth": "70.4% (inactive)"}, {"smiles": "CNC(=O)c1cc(Oc2ccc(CC(=O)Nc3cc(C(C)(C)C)cn3C)cc2)ccn1", "growth": "68.5% (inactive)"}, {"smiles": "COc1cc2nc(NC3CCCC3)nc(NC3CCN(C(C)C)CC3)c2cc1OC", "growth": "97.3% (inactive)"}, {"smiles": "O=C(NCc1ccco1)C1CN(c2ccc(Cl)cc2)N(c2ccc(Cl)cc2)C1=O", "note": "(centres undefined)", "growth": "62.9% (inactive)"}, {"smiles": "COc1cccc2cc(N(C)c3nc(C)nc4ccsc34)ccc12", "growth": "25.7% (inactive)"}, {"smiles": "CN1C(=O)N(C)C2(c3ccccc3)OC(=S)NC12c1ccccc1", "note": "(centres undefined)", "growth": "107% (inactive)"}, {"smiles": "Nc1nc(-c2cnccn2)nn1-c1nc2ccccc2s1", "growth": "101% (inactive)"}, {"smiles": "COc1ccc(N)c(-c2cc3c(c4c2[nH]c2ccc(OC)cc24)CCCC3)c1", "growth": "87.8% (inactive)"}, {"smiles": "COc1cccc(/C(C#N)=C/c2nc3c(N4CCOCC4)nc(Cl)nc3n2C)c1", "growth": "12.8% (inactive)"}, {"smiles": "O=c1c(-c2nc3ccccc3[nH]2)cc2ccccc2n1Cc1cn(Cc2ccc(N3CCOCC3)cc2)nn1", "growth": "49.7% (inactive)"}, {"smiles": "Cn1c2c(c(=O)[nH]c1=O)NC1=C(C(=O)c3ccccc31)C1(C=C(O)c3ccccc31)N2", "note": "(centres undefined)", "growth": "108% (inactive)"}, {"smiles": "COC(=O)/C(CCC=C(C)C)=C1\\[C@@H](OC(C)=O)C[C@@]2(C)[C@H]1C[C@@H](O)[C@H]1[C@@]3(C)CC[C@H](NCCCNCCCCNCCCN)[C@@H](C)[C@@H]3CC[C@@]12C", "growth": "38.2% (inactive)"}]}]}
